Results filed as inconclusive are left out. Unmarked numbers belong to inactive results. Calls of active or inactive are those of the source. Calls come from the whole dose curve; as a rule, active = well fitted curve in the direction sought with a large enough effect; inconclusive = small, poorly fitted or top-dose-only effect, or another doubt; inactive = no such curve, though single readings can be large; an effect the other way counts as inactive or inconclusive.

The target of experiment [1] is Rap guanine nucleotide exchange factor 3 (Homo sapiens) (UniProt O95398). Briefly: Confirmatory qHTS for antagonist of cAMP-regulated guanine nucleotide exchange factor 3 (EPAC1) (AID 1645880). Note: nearly all actives have a fitted effect of over 55% in size. Note: potency is the fitted concentration of half-maximal effect. The method in brief:
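Nucleotide exchange uses 100 nM EPAC1, 250 nM RAP1B-BODIPY-GDP and 50 uM GDP, with compounds in a concentration-titration series. After 5 min at room temperature, fluorescence (480 nm ex/540 nm em) is read every 5 min for 30 min. Data are normalized to control ATA and DMSO.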
In general terms: In qHTS, concentration-response curves come from the screen itself.

Experiment [2] shares this target. Nature of the experiment: Confirmatory qHTS for agonist of cAMP-regulated guanine nucleotide exchange factor 3 (EPAC1) (AID 1645881).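 For activation: EPAC1 catalysed release of BODIPY-GDP from Rap1B seen as fluorescence loss; 100% = effect of cAMP agonist control.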 Note: nearly all actives have a fitted effect of over 75% in size. Note: potency is the fitted concentration of half-maximal effect.
For experiment [3], the target named is Rap guanine nucleotide exchange factor 4 (Homo sapiens) (UniProt Q8WZA2). Briefly: Confirmatory qHTS for agonist of cAMP-regulated guanine nucleotide exchange factor 4 (EPAC2) (AID 1645884). For activation: % is set by controls: 0 for no effect and ±100 for the full control effect.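 Note: nucleotide exchange releases bodipy-GDP from Rap1 and this lowers its fluorescence; nearly all actives have a fitted effect of over 65% in size.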 Note: potency is the fitted concentration of half-maximal effect.
Rap guanine nucleotide exchange factor 4 (Homo sapiens), sequence (Q8WZA2 whole entry, looked up): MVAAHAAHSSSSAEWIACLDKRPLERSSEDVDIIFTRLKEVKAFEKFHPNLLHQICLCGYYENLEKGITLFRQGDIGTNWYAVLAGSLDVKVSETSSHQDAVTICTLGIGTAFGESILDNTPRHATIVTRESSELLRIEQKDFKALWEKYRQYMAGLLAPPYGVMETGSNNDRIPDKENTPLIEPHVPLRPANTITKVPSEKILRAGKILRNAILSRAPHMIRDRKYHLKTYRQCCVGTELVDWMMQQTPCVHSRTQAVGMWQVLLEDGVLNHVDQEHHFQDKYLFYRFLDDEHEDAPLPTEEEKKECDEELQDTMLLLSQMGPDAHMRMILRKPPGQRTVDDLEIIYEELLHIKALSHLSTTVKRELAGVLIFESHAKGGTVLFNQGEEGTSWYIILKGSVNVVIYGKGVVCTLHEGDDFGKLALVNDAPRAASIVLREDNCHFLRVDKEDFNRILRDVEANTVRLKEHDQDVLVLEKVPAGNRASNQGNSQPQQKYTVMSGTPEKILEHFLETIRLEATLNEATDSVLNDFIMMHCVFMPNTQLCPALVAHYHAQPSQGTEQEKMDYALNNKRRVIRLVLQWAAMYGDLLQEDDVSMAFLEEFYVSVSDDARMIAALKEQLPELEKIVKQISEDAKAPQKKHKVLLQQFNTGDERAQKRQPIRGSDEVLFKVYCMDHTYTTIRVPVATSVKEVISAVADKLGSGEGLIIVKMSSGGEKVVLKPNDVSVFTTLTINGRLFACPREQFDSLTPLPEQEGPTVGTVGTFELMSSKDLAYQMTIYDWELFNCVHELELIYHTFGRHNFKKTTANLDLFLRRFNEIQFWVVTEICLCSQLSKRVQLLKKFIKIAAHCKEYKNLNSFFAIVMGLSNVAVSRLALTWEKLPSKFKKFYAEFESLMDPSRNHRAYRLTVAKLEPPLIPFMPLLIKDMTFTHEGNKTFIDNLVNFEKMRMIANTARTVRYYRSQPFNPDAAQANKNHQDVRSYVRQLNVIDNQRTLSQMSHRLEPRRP
For experiment [4] the target is unchanged. Nature of the experiment: Confirmatory qHTS for antagonist of cAMP-regulated guanine nucleotide exchange factor 4 (EPAC2) (AID 1645885). For activity change, negative = inhibition: % is set by controls: 0 for no effect and ±100 for the full control effect. Note: nearly all actives have a fitted effect of over 25% in size. Note: potency is the fitted concentration of half-maximal effect.
The target in experiment [5] is Rap guanine nucleotide exchange factor 3 (Homo sapiens) (UniProt O95398). Briefly: Counterscreen qHTS for antagonist of cAMP-regulated guanine nucleotide exchange factor 3 (EPAC1) (AID 1645888).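 Note: fluorescence loss as bound BODIPY-GDP is released from Rap1B; % of control where 0% means no effect.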 The method in brief:
(§1)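 Rap1B–BODIPY-GDP (250 nM) with 50 uM GDP; compounds pin-transferred to 9.74 nM–152 uM final (activator) or from 7.32 nM upwards (inhibitor). Fluorescence Ex/Em 480/540 nm read at 5 and 30 min, then after adding cAMP or buffer, at room temperature.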
In general terms: A counterscreen serves to expose hits that act by an unwanted route or on another target.

Experiment [6] shares this target. Nature of the experiment: Counterscreen qHTS for agonist of cAMP-regulated guanine nucleotide exchange factor 3 (EPAC1) (AID 1645889). For activation: % of control where 0% means no effect. Note: nearly all actives have a fitted effect of over 40% in size. Note: potency is the fitted concentration of half-maximal effect. The method in brief:
as §1

Rap guanine nucleotide exchange factor 3 (Homo sapiens), sequence (O95398 whole entry, looked up): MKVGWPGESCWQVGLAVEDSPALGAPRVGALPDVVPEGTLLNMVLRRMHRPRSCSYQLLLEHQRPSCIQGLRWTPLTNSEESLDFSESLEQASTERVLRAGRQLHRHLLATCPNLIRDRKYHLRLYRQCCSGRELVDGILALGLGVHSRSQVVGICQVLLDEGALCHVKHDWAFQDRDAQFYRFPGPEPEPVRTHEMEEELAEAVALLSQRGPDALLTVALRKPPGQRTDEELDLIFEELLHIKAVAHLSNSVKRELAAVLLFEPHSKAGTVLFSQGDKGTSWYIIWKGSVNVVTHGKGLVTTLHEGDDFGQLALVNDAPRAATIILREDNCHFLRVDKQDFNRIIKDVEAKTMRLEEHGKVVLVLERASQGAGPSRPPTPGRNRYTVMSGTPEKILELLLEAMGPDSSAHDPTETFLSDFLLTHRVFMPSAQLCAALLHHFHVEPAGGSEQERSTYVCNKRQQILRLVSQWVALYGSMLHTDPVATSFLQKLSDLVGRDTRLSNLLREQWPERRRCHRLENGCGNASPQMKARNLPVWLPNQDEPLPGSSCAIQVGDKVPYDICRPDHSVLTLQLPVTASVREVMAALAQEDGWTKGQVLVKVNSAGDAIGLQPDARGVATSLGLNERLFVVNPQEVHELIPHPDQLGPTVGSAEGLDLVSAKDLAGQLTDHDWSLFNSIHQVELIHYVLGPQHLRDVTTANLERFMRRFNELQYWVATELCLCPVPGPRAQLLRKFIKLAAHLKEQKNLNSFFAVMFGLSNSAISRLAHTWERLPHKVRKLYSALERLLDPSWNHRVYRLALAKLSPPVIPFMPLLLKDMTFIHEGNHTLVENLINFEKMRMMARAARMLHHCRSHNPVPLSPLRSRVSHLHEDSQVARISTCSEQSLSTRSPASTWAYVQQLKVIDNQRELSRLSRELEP

As to `COc1cc2cncc(Cc3ccc(Cl)cc3)c2cc1OC`, the Potency result in experiment [1], in experiment [2], in experiment [3], in experiment [4], in experiment [5] and in experiment [6] was “inactive” throughout.
As for `O=c1cc(-c2ccccc2)nc2c(-c3ccccc3)c(C(F)(F)F)[nH]n12`, the figures for the Potency in experiment [1] and in experiment [4] were 42.6 µM (active) and 16.9 µM (active), respectively. For the same compound, the Potency entry in experiment [2], in experiment [3], in experiment [5] and in experiment [6] was “inactive” in each case.
For `CCOc1ccccc1NC(=O)COC(=O)c1ccc(S(=O)(=O)N2CCCC2)cc1`, the Potency result in experiment [1], in experiment [2], in experiment [3], in experiment [4], in experiment [5] and in experiment [6] was “inactive” in each case.
Turning to `Cc1c(C(=O)N2CCCCC2)oc2ccc(Br)cc12`, the Potency result in experiment [1], in experiment [2], in experiment [3], in experiment [4], in experiment [5] and in experiment [6] was “inactive” in each case.
Take `CC(C)(C)[C@H](N)C(=O)N[C@H]1CCC2C3CC=C4C[C@@H](O)CC[C@]4(C)C3CC[C@@]21C` (stereo partly drawn): the Potency result in experiment [1], in experiment [2] and in experiment [4] was “inactive” each time. Besides, the activation in experiment [3] was 3.5% [at 17.1 µM, percent relative to cAMP agonist control]; in experiment [6], 31.4% [at 30.8 µM]. In addition, the activity change, negative = inhibition in experiment [5] is -9.07% [at 30.8 µM].
Turning to `CCCC(=O)N1c2nc(C(C)C)nn2C2(CCCCC2)[C@@H]2CCCC[C@@H]21`, the Potency result in experiment [1], in experiment [2], in experiment [3], in experiment [4], in experiment [5] and in experiment [6] was “inactive” in each case.
Turning to `CCc1cccc(C)c1NC(=O)c1cc2ccccc2o1`, the Potency entry in experiment [1], in experiment [2], in experiment [3], in experiment [4], in experiment [5] and in experiment [6] was “inactive” throughout.
Take `COC(=O)c1c(SC)nc2ccccc2c1OCc1cc(C)ccc1C`: the Potency entry in experiment [1], in experiment [2], in experiment [3], in experiment [4], in experiment [5] and in experiment [6] was “inactive” each time.
Turning to `O=C(Nc1sc(-c2ccccc2)cc1C(=O)O)c1ccccc1`, the Potency in experiment [1] is 75.7 µM (active). Besides, the Potency result in experiment [2], in experiment [3], in experiment [4], in experiment [5] and in experiment [6] was “inactive” each time.
For the compound `CSCCC(NC(=O)c1ccc(Cl)cc1)C(=O)OCC(=O)NCc1ccco1` (stereo not drawn), the Potency entry in experiment [1], in experiment [2] and in experiment [4] was “inactive” throughout. Moreover, the activation in experiment [3] was 0.694% [at 17.1 µM, percent relative to cAMP agonist control]; in experiment [6], -1.33% [at 30.8 µM]. The activity change, negative = inhibition in experiment [5] is -13% [at 30.8 µM].
Consider `C=CCNC(=O)C1CC1(c1cccc(C)c1)c1cccc(C)c1` (stereo not drawn), for which the Potency result in experiment [1], in experiment [2], in experiment [3], in experiment [4], in experiment [5] and in experiment [6] was “inactive” in each case.
On to `O=C(c1ccc(Br)cc1)N(Cc1cccs1)c1ccc(F)cc1`, for which the Potency entry in experiment [1], in experiment [2], in experiment [3], in experiment [4], in experiment [5] and in experiment [6] was “inactive” each time.
As to `O=S(=O)(Nc1nccs1)c1ccc(NCc2cc(Br)cc(Br)c2O)cc1`, the Potency is 56.2 µM (active) in experiment [1] and 1.51 µM (active) in experiment [4]. For the same compound, in experiment [2], the Potency entry was “inactive”. For the same compound, the activation in experiment [3] is -0.584% [at 17.1 µM, percent relative to cAMP agonist control]; in experiment [6] it was 31.2% [at 30.8 µM]. Besides, the activity change, negative = inhibition in experiment [5] was 9.07% [at 30.8 µM].
For `O=C(O)CN1C(=O)/C(=C\c2cccc(OCc3ccc(Cl)cc3)c2)SC1=S`, in experiment [1], the Potency was 75.7 µM (active). In addition, the Potency entry in experiment [2], in experiment [3], in experiment [4], in experiment [5] and in experiment [6] was “inactive” throughout.
On to `COc1ccc(CNC(=O)c2cc(=O)c3cc(C)ccc3o2)cc1`, for which the Potency result in experiment [1], in experiment [2], in experiment [3], in experiment [4], in experiment [5] and in experiment [6] was “inactive” in each case.
With `N#Cc1cc(C(=O)c2ccccc2O)cn(-c2nccs2)c1=O`, the Potency entry in experiment [1] and in experiment [5] was “inactive” throughout. Besides, the Potency was 112 µM (active) in experiment [2], 100 µM (active) in experiment [3], 47.8 µM (active) in experiment [4] and 39.8 µM (active) in experiment [6].
For `Cc1ccc2c(c1)c(/C=C/c1cc[n+](C)cc1)c(C)n2C`, the Potency entry in experiment [1], in experiment [4] and in experiment [5] was “inactive” each time. Moreover, the Potency in experiment [2] was 100 µM (active); in experiment [3], 100 µM (active); in experiment [6], 8.91 µM (active).
Consider `Cc1cc(/C=N/NC(N)=S)c(O)c(/C=N/NC(N)=S)c1`, for which the Potency result in experiment [1], in experiment [4] and in experiment [5] was “inactive” each time. The figures for the Potency in experiment [2], in experiment [3] and in experiment [6] were 44.7 µM (active), 50.1 µM (active) and 6.31 µM (active), respectively.

The record behind these values is PubChem BioAssay (NCATS).
